# Test results reported in PubChem BioAssay (EPA / NIEHS).
# Values joined by “and” are separate entries in the source; they are usually repeats but may differ in a detail not shown here. Identical values can stand only once. Results filed as inconclusive are left out. Active and inactive are the calls of the source. Rule for the calls: active = hit-call score of the fitted dose curve at least 0.9, where 1 is the maximum; inconclusive = response in the unintended direction; inactive = score below 0.9.
# Test system: not listed separately
# Assay: TOX21_p53_BLA_p2_viability: Viability Assessment in the Tox21 HCT-116 p53 Agonism Beta-lactamase Assay, Phase 2 (AID 2283591);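 note: actives lower the ATP signal meaning cytotoxicity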
# Summary of the method: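 Cytotoxicity readout: CellTiter-Glo ATP luminescence, 30 min at room temperature, after the beta-lactamase read. Cells were HCT116 exposed 16 h at 37C to compounds pin-transferred at 217-fold dilution from DMSO stocks.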
row,SMILES,outcome
1,CCOc1ccccc1OCC,inactive
2,CC(=O)Nc1ccccc1O,inactive
3,CCCC/C=C\CCCCCCCCCC=O,inactive
4,O=C(O)COCCN1CCN(C(c2ccccc2)c2ccc(Cl)cc2)CC1 (centres undefined),inactive
5,CCCCCCOC(=O)CC,inactive
6,O=Nc1ccc(Nc2ccccc2)cc1,inactive
7,CC(C#N)(CCC(=O)O)N=NC(C)(C#N)CCC(=O)O (centres undefined),inactive
8,C=C(C)C(=O)O[C@H]1C[C@@H]2CC[C@@]1(C)C2(C)C,inactive
9,C=CC(C)(CCC=C(C)C)OC=O (centres undefined),inactive
10,CC(C)[C@H]1CC[C@@H](C)CC1=O,inactive
11,CCC(C(=O)NC(N)=O)c1ccccc1 (centres undefined),inactive
12,CC1CC(OC(=O)c2ccccc2O)CC(C)(C)C1 (centres undefined),inactive
13,CCCCCCCCCCCCCC(=O)O,inactive
14,CC(C)=CCCC(C)=CCCC(C)=CCO,inactive
15,CCCCNC(=O)NS(=O)(=O)c1ccc(C)cc1,inactive
16,CN(C)CCCN,inactive
17,CC(C)OP(=O)(CP(=O)(OC(C)C)OC(C)C)OC(C)C,inactive
18,COC(C)CCO (centres undefined),inactive
19,O=C(OCc1ccccc1)C(=O)OCc1ccccc1,inactive
20,CCC(=O)OCc1ccccc1,inactive

# Target: Cellular tumor antigen p53 (Homo sapiens) (UniProt P04637)
# Sequence (P04637 whole entry, looked up): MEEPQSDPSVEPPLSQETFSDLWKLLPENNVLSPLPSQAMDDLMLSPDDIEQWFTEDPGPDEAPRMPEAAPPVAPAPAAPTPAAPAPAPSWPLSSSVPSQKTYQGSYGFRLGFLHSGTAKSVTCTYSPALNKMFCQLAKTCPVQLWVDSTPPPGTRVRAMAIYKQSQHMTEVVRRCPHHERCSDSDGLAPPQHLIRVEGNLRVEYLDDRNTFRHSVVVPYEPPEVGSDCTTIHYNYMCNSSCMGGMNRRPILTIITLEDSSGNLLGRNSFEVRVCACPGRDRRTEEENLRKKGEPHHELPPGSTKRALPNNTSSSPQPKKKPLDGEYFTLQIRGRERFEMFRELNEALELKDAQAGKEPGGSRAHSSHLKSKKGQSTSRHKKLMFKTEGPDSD
# Assay: TOX21_p53_BLA_p2_ratio: Tox21 HCT-116 p53 Agonism Beta-lactamase Assay, Ratio, Phase 2 (AID 2283592)
# Summary of the method: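 Readout: blue/green (460/530 nm) FRET emission ratio after 2 h CCF4-AM loading at room temperature, excitation 405 nm. HCT116 p53 bla cells, 16 h compound exposure at 37C, 5% CO2; agonist direction fitted against DMSO baseline.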
SMILES,outcome,AC50
CCCCCOC(=O)CCC,inactive,–
CCOC(=S)SSC(=S)OCC,inactive,–
CCOc1ccccc1OCC,inactive,–
CC(=O)Nc1ccccc1O,inactive,–
CCCC/C=C\CCCCCCCCCC=O,inactive,–
CC(C)=CCO,inactive,–
O=C(O)CCSCCC(=O)O,inactive,–
CC(=O)O[C@H](CC(=O)[O-])C[N+](C)(C)C,inactive,–
CN1[C@@H]2CC(OC(=O)[C@H](CO)c3ccccc3)C[C@H]1[C@@H]1O[C@@H]12 (some centres undefined),inactive,–
O=Nc1ccc(Nc2ccccc2)cc1,–,46 µM (active) and 46.3 µM (active)
C=CC(C)(CCC=C(C)C)OC=O (centres undefined),inactive,–
CC(C)[C@H]1CC[C@@H](C)CC1=O,inactive,–
CC(O)C(C)O (centres undefined),inactive,–
CCC(C(=O)NC(N)=O)c1ccccc1 (centres undefined),inactive,–
CNCCO,inactive,–
CC1CC(OC(=O)c2ccccc2O)CC(C)(C)C1 (centres undefined),inactive,–
CC(C)(C)NC(N)=O,inactive,–
CCCCCCCCCCCCCC(=O)O,inactive,–
CC(C)=CCCC(C)=CCCC(C)=CCO,inactive,–
CCCCNC(=O)NS(=O)(=O)c1ccc(C)cc1,inactive,–
CN(C)CCCN,inactive,–
CC(C)c1ccc(C(C)C)cc1,inactive,–
O=C(Nc1ccccc1)c1cc([N+](=O)[O-])ccc1Cl,inactive,–

# Test system: not listed separately
# Assay: TOX21_p53_BLA_p3_viability: Viability Assessment in the Tox21 HCT-116 p53 Agonism Beta-lactamase Assay, Phase 3 (AID 2283593);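 note: cells exposed to compound for 16 h before reading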
# Summary of the method: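 Cellular ATP was quantified by CellTiter-Glo luminescence, read after 30 min at room temperature. Beforehand, HCT116 cells (4000/well) received compound 5 h post-seeding, 217-fold diluted from DMSO, then incubated 16 h at 37C.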
row,SMILES,outcome
1,CCCC/C=C\CCCCCCCCCC=O,inactive
2,O=C(O)COCCN1CCN(C(c2ccccc2)c2ccc(Cl)cc2)CC1 (centres undefined),inactive
3,CC(C)=CCO,inactive
4,CC(=O)O[C@H](CC(=O)[O-])C[N+](C)(C)C,inactive
5,CC(C#N)(CCC(=O)O)N=NC(C)(C#N)CCC(=O)O (centres undefined),inactive
6,C=C(C)C(=O)O[C@H]1C[C@@H]2CC[C@@]1(C)C2(C)C,inactive
7,C=CCOC(=O)CCC1CCCCC1,inactive
8,OCC(CO)(CO)COCC(CO)(CO)CO,inactive
9,CCCCCCCCCCCCCC(=O)O,inactive
10,CC(C)=CCCC(C)=CCCC(C)=CCO,inactive
11,CC(C)c1ccc(C(C)C)cc1,inactive
12,Nc1ccc(S(=O)(=O)O)c(N)c1,inactive
13,CCC(=O)OCc1ccccc1,inactive

# Target: Cellular tumor antigen p53 (Homo sapiens) (UniProt P04637)
# Assay: TOX21_p53_BLA_p3_ratio: Tox21 HCT-116 p53 Agonism Beta-lactamase Assay, Ratio, Phase 3 (AID 2283596)
# Summary of the method: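 Cells were seeded at 4000/well, rested 5 h at 37C, then dosed with DMSO compound solutions (217-fold dilution) for 16 h. CCF4-AM substrate was loaded for 2 h at room temperature, and the 460/530 nm emission ratio was fitted for gain of signal versus DMSO.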
SMILES,outcome,AC50
CCOC(=S)SSC(=S)OCC,inactive,–
CCOc1ccccc1OCC,inactive,–
CCCC/C=C\CCCCCCCCCC=O,inactive,–
O=C(O)COCCN1CCN(C(c2ccccc2)c2ccc(Cl)cc2)CC1 (centres undefined),inactive,–
CC(C)=CCO,inactive,–
O=C(O)CCSCCC(=O)O,inactive,–
CCCCCCOC(=O)CC,inactive,–
CC(=O)O[C@H](CC(=O)[O-])C[N+](C)(C)C,inactive,–
CN1[C@@H]2CC(OC(=O)[C@H](CO)c3ccccc3)C[C@H]1[C@@H]1O[C@@H]12 (some centres undefined),inactive,–
O=Nc1ccc(Nc2ccccc2)cc1,–,77.1 µM (active) and 61.3 µM (active)
C=C(C)C(=O)O[C@H]1C[C@@H]2CC[C@@]1(C)C2(C)C,inactive,–
C=CC(C)(CCC=C(C)C)OC=O (centres undefined),inactive,–
CC(O)C(C)O (centres undefined),inactive,–
CCC(C(=O)NC(N)=O)c1ccccc1 (centres undefined),inactive,–
CNCCO,inactive,–
CC1CC(OC(=O)c2ccccc2O)CC(C)(C)C1 (centres undefined),inactive,–
CC(C)Oc1ccccc1O,inactive,–
C=CCOC(=O)CCC1CCCCC1,inactive,–
CCCCCCCCCCCCCC(=O)O,inactive,–
CCCCNC(=O)NS(=O)(=O)c1ccc(C)cc1,inactive,–
CN(C)CCCN,inactive,–
CC(C)c1ccc(C(C)C)cc1,inactive,–
CC(C)OP(=O)(CP(=O)(OC(C)C)OC(C)C)OC(C)C,inactive,–
COC(C)CCO (centres undefined),inactive,–
O=C(OCc1ccccc1)C(=O)OCc1ccccc1,inactive,–
O=C(Nc1ccccc1)c1cc([N+](=O)[O-])ccc1Cl,inactive,–
CCC(=O)OCc1ccccc1,inactive,–

# Test system: not listed separately
# Assay: TOX21_p53_BLA_p4_viability: Viability Assessment in the Tox21 HCT-116 p53 Agonism Beta-lactamase Assay, Phase 4 (AID 2283597);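 note: hits lower the luminescence signal meaning cytotoxicity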
# Summary of the method: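 ATP content by CellTiter-Glo luminescence, 30 min RT, read after the beta-lactamase ratio step. Cells: HCT116, 4000/well, compound added after 5 h, exposure 16 h at 37C. Signal loss = reduced viability.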
SMILES,outcome,AC50
CCOC(=S)SSC(=S)OCC,inactive,–
CC(=O)Nc1ccccc1O,inactive,–
CC(C)=CCO,inactive,–
O=C(O)CCSCCC(=O)O,inactive,–
CN1[C@@H]2CC(OC(=O)[C@H](CO)c3ccccc3)C[C@H]1[C@@H]1O[C@@H]12 (some centres undefined),inactive,–
O=Nc1ccc(Nc2ccccc2)cc1,–,85.3 µM (active) and 75.2 µM (active)
CNCCO,inactive,–
C=CCOC(=O)CCC1CCCCC1,inactive,–
OCC(CO)(CO)COCC(CO)(CO)CO,inactive,–
CC(C)=CCCC(C)=CCCC(C)=CCO,inactive,–
CCCCNC(=O)NS(=O)(=O)c1ccc(C)cc1,inactive,–
CN(C)CCCN,inactive,–
CC(C)c1ccc(C(C)C)cc1,inactive,–
Nc1ccc(S(=O)(=O)O)c(N)c1,inactive,–
O=C(Nc1ccccc1)c1cc([N+](=O)[O-])ccc1Cl,inactive,–
CCC(=O)OCc1ccccc1,inactive,–
